Experimental data: PubChem BioAssay
Records with an inconclusive call do not appear. Activity calls are given as the source filed them.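 Rule for the calls, unless noted: active = RAM network inhibition above 8.4% in each of two replicates, 3 SD over the compound average; inconclusive = above 8.4% inhibition in only one replicate; inactive = 8.4% inhibition or less in each replicate.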

Experiments:
[1] = Her2 expression decrease, cell viability multiplex – SKBR3 breast tumor cells, AlphaScreen, ATP viability, primary screen (AID 461;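 active = Her2 level under about 52% in both replicate screens, with viability over 70% of control, limit read from the data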;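 for Her2 level: lower value means less Her2 protein in the cells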;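 for viability: percent of carrier control wells set as 100% viability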); conditions: SKBR3 Her2 protein level, 18-24 h, measured here: SKBR3 viability, ATP luminescence, at 10 µM
[2] = target: Receptor tyrosine-protein kinase erbB-2 (Homo sapiens) (UniProt P04626); experiment: as above; conditions: 18-24 h, at 10 µM, stronger effect = lower value
Chain of Receptor tyrosine-protein kinase erbB-2 (Homo sapiens) (P04626 whole entry, looked up): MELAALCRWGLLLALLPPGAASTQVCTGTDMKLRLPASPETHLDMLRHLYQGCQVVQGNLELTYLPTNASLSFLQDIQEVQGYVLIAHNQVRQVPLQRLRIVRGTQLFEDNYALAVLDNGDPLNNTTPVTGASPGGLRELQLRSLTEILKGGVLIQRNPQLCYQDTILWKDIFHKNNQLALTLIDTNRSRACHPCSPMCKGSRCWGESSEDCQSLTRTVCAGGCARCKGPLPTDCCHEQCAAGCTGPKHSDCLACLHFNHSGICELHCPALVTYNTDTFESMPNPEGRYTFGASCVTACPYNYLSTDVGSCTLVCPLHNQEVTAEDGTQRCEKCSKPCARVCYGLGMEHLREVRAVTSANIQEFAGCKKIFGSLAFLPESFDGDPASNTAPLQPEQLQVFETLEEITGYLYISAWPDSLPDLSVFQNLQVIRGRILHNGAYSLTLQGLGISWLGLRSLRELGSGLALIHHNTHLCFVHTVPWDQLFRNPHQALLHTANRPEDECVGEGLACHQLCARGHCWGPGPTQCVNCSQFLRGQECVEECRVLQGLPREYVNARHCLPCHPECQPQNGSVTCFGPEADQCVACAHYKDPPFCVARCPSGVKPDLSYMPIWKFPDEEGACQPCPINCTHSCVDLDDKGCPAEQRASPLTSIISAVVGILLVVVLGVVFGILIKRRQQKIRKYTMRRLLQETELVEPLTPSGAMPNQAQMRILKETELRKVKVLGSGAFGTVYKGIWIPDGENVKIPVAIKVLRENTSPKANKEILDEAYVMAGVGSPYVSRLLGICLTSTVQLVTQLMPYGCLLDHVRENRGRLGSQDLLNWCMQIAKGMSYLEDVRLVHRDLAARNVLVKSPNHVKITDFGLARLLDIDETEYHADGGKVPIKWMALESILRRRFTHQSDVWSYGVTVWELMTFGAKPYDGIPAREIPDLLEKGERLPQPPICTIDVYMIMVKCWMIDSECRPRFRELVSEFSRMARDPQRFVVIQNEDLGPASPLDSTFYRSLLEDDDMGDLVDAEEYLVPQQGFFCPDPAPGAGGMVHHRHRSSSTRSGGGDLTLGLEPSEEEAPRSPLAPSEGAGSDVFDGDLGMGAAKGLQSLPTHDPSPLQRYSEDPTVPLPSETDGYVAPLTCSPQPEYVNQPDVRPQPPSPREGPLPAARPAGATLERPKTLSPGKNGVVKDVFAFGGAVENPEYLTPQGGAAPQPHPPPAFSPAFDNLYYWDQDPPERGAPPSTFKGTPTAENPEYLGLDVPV

[3] = reduced viability of SK-BR-3 breast cancer cells – cell-based, 24 h, human, pilot screen (AID 572;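 active = viability at or below 10% of carrier control in both of two separate runs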;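 note: compound exposure lasted between 18 and 24 h rather than exactly 24 h; 100% = carrier-treated control wells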); conditions: SK-BR-3 viability, CellTiter-Glo luminescence, at 10 µM, stronger effect = lower value
[4] = H69AR cell proliferation blockers – human, duplicate replicates, primary screen (AID 580;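 active = viability at or under a set limit in both replicates, limit being median viability minus 3 SD, cut at about 48% in these data, passing the limit was not always enough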;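 note: 100% = mean luminescence of untreated wells and 0% = no signal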); conditions: H69AR lung tumor cells viability, ATP luminescence, 72 h; at 10 µM; stronger effect = lower value
[5] = MRP1 drug-resistance reversers in H69AR cells – cell-based, doxorubicin co-treatment, pilot screen (AID 601;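 active = viability loss from added drug above about 55%, and viability with drug at most 40%, in both replicates, limit read from the data, passing the limit was not always enough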); conditions: CellTiter-Glo, 72 h, at 10 µM; for differential viability (reversal): stronger effect = higher value
[6] = yeast transport mutant growth inhibition pilot in 384-well plates, post-Golgi transport modulator project (AID 636; in the data active = inhibition above about 31%); conditions: absorbance 615 nm, about 18 h, stronger effect = higher value
[7] = growth suppression of yeast trafficking mutant, preliminary HTS, modulators of trafficking downstream of Golgi apparatus project, 1536-format plate, OD 615 nm (AID 637; in the data active = inhibition above about 30%); conditions: yeast transport mutant growth, absorbance 615 nm, 18 h; stronger effect = higher value
[8] = S. cerevisiae growth inhibition in permissive medium (OD615), pilot counter-assay for S. cerevisiae lifespan shortening project, permissive growth control (AID 705;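 active = growth inhibition above 25% in both replicates, a cutoff set 3 SD above the mean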); conditions: OD615, 24 h, at 10 µM, stronger effect = higher value
[9] = S. cerevisiae growth inhibition in restrictive medium, OD615, pilot screen, restrictive growth control, yeast lifespan reduction project (AID 706;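 active = growth inhibition above a set limit, 3 SD over mean compound inhibition, in both replicates, cut at about 43% in these data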;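 note: modified DeaD lifespan yeast strain shifted to restrictive glucose medium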); conditions: OD615, 48 h, at 10 µM, stronger effect = higher value
[10] = doxorubicin toxicity protection in MRP-1 cells – H69AR cells, CellTiter-Glo, duplicate, MRP-1 activator project, pilot screen (AID 807;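 active = viability increase at or above a cutoff of the median across tested compounds plus 3 SD, cut at about 8.5% in these data, passing the limit was not always enough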;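 note: compound pretreatment 18-22 h then 72 h combined with doxorubicin; 0% = doxorubicin alone and 100% = vehicle without doxorubicin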); conditions: H69AR viability with doxorubicin, CellTiter-Glo luminescence; at 10 µM; stronger effect = higher value
[11] = viability of HCT116 without oncogenic beta-catenin – human colon tumor cells, pilot screen (AID 823;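 active = cell viability at or below a set limit in both duplicate runs, the limit being the all-compound median minus 4 SD, cut at about 23% in these data, passing the limit was not always enough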;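 note: 0% = wells killed by 20 µM Hyamine and 100% = untreated DMSO cell wells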); conditions: HCT116 beta-catenin knockout viability, CellTiter-Glo, 60 h; at 10 µM; stronger effect = lower value
[12] = viability of PTEN-null HCT116 cells – cell-based, HCT116 clonal line, CellTiter-Glo, pilot screen (AID 824;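 active = viability at or below 27.92% in each of two runs, the all-compound median minus 4 SD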;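 note: 0% = 20 µM Hyamine control and 100% = vehicle cell control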); conditions: HCT116 PTEN-deleted viability, 60 h, at 10 µM, stronger effect = lower value
[13] = RAM pathway blockade in budding yeast – dse1pr::URA3 reporter, 5-FOA selection, pilot screen (AID 869;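 active = inhibition over a set limit, the all-compound mean plus 3 SD, in both replicate runs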;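 note: 0% = DMSO wells with no growth and 100% = 10 µM 1-NA-PP1 with full growth; RAM network block rescues cells from 5-FOA so hits raise OD615 growth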); conditions: S. cerevisiae dse1pr::URA3 5-FOA growth, OD615, 2 d; at 10 µM; stronger effect = higher value; strain carries analog-sensitive mutant Cbk1 kinase
[14] = RAM signaling pathway blockade in yeast – S. cerevisiae, Pdr1DBD-CYC8 efflux-inhibited sensitized strain, primary screen (AID 1298);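 note: 0% = DMSO untreated cells without growth and 100% = 10 µM 1-NA-PP1 full growth; higher means more yeast growth rescued from 5-FOA killing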; conditions: S. cerevisiae cbk1-as DSE1-URA3 strain, 5-FOA growth OD615, 2 d; at 50 µM; stronger effect = higher value
[15] = HUVEC growth inhibition – cell-based, human, primary screen (AID 575;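 active = viability at or below 30% in both replicate assays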;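 note: 100% = median of untreated cell wells with 0.1% DMSO on each plate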); conditions: HUVEC proliferation, CellTiter-Glo luminescence, 72 h; at 10 µM; stronger effect = lower value
[16] = H69AR cells + 2 uM doxorubicin, measured here: viability with 2 uM doxorubicin, stronger effect = lower value
[17] = H69AR cells, compound alone cytotoxicity

SMILES | viability [1] [%] | Her2 level [2] | viability [3] | viability [4] | differential viability (reversal) ([5]; H69AR cells + 2 uM doxorubicin) | viability [5, 16] [%] | viability [5, 17] [%] | inhibition [6] | inhibition [7] | growth inhibition [8] | growth inhibition [9] | viability increase [10] | viability [11] | viability [12] | inhibition [13] | RAM network inhibition [14] | viability [15]
CCOC(=O)c1ccc(N=c2sc(C(=O)OC)cc(=O)n2Cc2ccco2)cc1 | 110 | -1.5% (active) | 110% (inactive) | 1.51% (active) | 0.27% (inactive) | 1.24 | 1.51 | -3.21% (inactive) | -1.33% (inactive) | -11.7% (inactive) | -2.14% (inactive) | -8.48% (inactive) | 5.04% (active) | 1.63% (active) | 1.42% (inactive) | 7.3% (inactive) | 
COc1cc(C(=O)NCCc2ccc3c(c2)OCCO3)ccc1OCC(=O)N1CCOCC1 |  |  | 100% (inactive) | 93.3% (inactive) | 1.3% (inactive) | 92 | 93.3 | -5.95% (inactive) | -6.55% (inactive) | -14.7% (inactive) | -16% (inactive) | -2.17% (inactive) | 97.6% (inactive) | 96.3% (inactive) | 1.68% (inactive) | 1.5% (inactive) | 112% (inactive)
O=C(CS(=O)(=O)c1cn(Cc2ccc(F)cc2)c2ccccc12)N1CCCCC1 | 92 | 88.5% (inactive) | 92% (inactive) | 99.9% (inactive) | 11.9% (inactive) | 88 | 99.9 | -5.68% (inactive) | -5.17% (inactive) | -24.1% (inactive) | -12.8% (inactive) | -3.63% (inactive) | 82.4% (inactive) | 82.9% (inactive) | 2.3% (inactive) | 5% (inactive) | 
CCOC(=O)CSC1=C(C#N)C(c2ccc(C)o2)CC(=O)N1 (stereo not drawn) | 98.5 | 83.5% (inactive) | 98.5% (inactive) | 26.6% (active) | -21.3% (inactive) | 47.9 | 26.6 | -4.4% (inactive) | -0.66% (inactive) | -8.58% (inactive) | 7.01% (inactive) | -5.31% (inactive) | 13.7% (active) | 14.7% (active) | 1.17% (inactive) | 0.15% (inactive) | 
Cc1ccc(C(=O)Nc2ccc(Cl)cn2)cc1S(=O)(=O)N1CCOCC1 |  |  | 90% (inactive) | 81.5% (inactive) | -11.5% (inactive) | 93 | 81.5 | 0.39% (inactive) | 5% (inactive) | -3.23% (inactive) | 0.715% (inactive) | 1.52% (inactive) | 86.4% (inactive) | 79.9% (inactive) | 1.39% (inactive) | 5.97% (inactive) | 78.3% (inactive)
C/C=C/COC(=O)c1[nH]c2c(c1C)C(=O)CC(c1ccco1)C2 (stereo not drawn) | 80.5 | 62% (inactive) | 80.5% (inactive) | 24.4% (active) | -15.9% (inactive) | 40.2 | 24.4 | -2.67% (inactive) | -3.28% (inactive) | -4.97% (inactive) | -2.88% (inactive) | -4.93% (inactive) | 16.6% (active) | 19.8% (active) | 0.985% (inactive) | 0.51% (inactive) | 
Oc1cccc(C=NCc2ccccc2)c1O | 78 | 82.5% (inactive) | 78% (inactive) |  | -26% (inactive) | 77 | 51 | -0.39% (inactive) | -0.5% (inactive) | 83.7% (active) | 97.5% (active) | -3.97% (inactive) | 71% (inactive) | 72.2% (inactive) | -0.21% (inactive) | -1.18% (inactive) | 67.3% (inactive)
CCOc1ccccc1NC(=O)C1CCCN(S(=O)(=O)c2cccc3cccnc23)C1 (stereo not drawn) | 108 | 94.5% (inactive) | 108% (inactive) | 78.1% (inactive) | -11.7% (inactive) | 89.8 | 78.1 | -6.13% (inactive) | 1.67% (inactive) | -4.4% (inactive) | -21% (inactive) | -3.58% (inactive) | 76.2% (inactive) | 71.9% (inactive) | 1.14% (inactive) | 4.95% (inactive) | 
Cc1cc(=O)oc2c1ccc1oc(/C(=N/O)c3ccccc3)c(C)c12 | 84 | 112% (inactive) | 84% (inactive) | 74.5% (inactive) | -17.2% (inactive) | 91.7 | 74.5 | 8.46% (inactive) | 17.2% (inactive) | -11% (inactive) | 10.6% (inactive) | 5.23% (inactive) | 80.8% (inactive) | 65.4% (inactive) | 0.035% (inactive) | 9.44% (inactive) | 
C/C=C/CSc1nc2c(c(=O)[nH]c(=O)n2C)n1Cc1ccc(C)cc1 | 102 | 98.5% (inactive) | 102% (inactive) | 35.5% (active) | -22.7% (inactive) | 58.2 | 35.5 | -1.6% (inactive) | -0.49% (inactive) | 0.005% (inactive) | 1.29% (inactive) | -4.39% (inactive) | 84.4% (inactive) | 69.3% (inactive) | 1.98% (inactive) | 2.77% (inactive) | 
CC1=C(C(=O)OC2CCCCCC2)C(c2ccc(C)o2)C2=C(CCCC2=O)N1 (stereo not drawn) |  |  | 124% (inactive) | 97.2% (inactive) | -3.5% (inactive) | 101 | 97.2 | -1.49% (inactive) | 2.38% (inactive) | -11.2% (inactive) | -22.5% (inactive) | -2% (inactive) | 70.8% (inactive) | 78.8% (inactive) | 1.77% (inactive) | 1.63% (inactive) | 102% (inactive)
Cc1cc(C)nc(SCc2ccc3nonc3c2)n1 |  |  | 99% (inactive) | 89.2% (inactive) | 15.7% (inactive) | 73.5 | 89.2 | -6.53% (inactive) | -0.18% (inactive) | -9.08% (inactive) | -6.27% (inactive) | -0.41% (inactive) | 96.3% (inactive) | 98% (inactive) | 0.535% (inactive) | 3.64% (inactive) | 89.9% (inactive)
O=C(COc1ccc(F)cc1)Nc1ccc(-n2cnnn2)cc1 |  |  | 103% (inactive) | 93.1% (inactive) | 12% (inactive) | 81.1 | 93.1 | -4% (inactive) | -1.27% (inactive) | 2.42% (inactive) | 2.31% (inactive) | 3.62% (inactive) | 102% (inactive) | 100% (inactive) | 0.61% (inactive) | 0.57% (inactive) | 107% (inactive)
COC(=O)c1cc(-c2ccccc2)sc1NC(=O)c1cc(C)on1 |  |  | 121% (inactive) | 95.9% (inactive) | 5.14% (inactive) | 90.8 | 95.9 | -4.38% (inactive) | -6.45% (inactive) | -0.31% (inactive) | -11.1% (inactive) | -2.24% (inactive) | 93.7% (inactive) | 84.2% (inactive) | 1.4% (inactive) | 2.94% (inactive) | 96.6% (inactive)
COc1ccccc1OCCNC(=O)c1cccs1 |  |  | 84% (inactive) | 91.1% (inactive) | 9.52% (inactive) | 81.6 | 91.1 | -3.33% (inactive) | -0.18% (inactive) | -6.5% (inactive) | 3.83% (inactive) | 0.85% (inactive) | 97.9% (inactive) | 103% (inactive) | 1.21% (inactive) | 7.11% (inactive) | 115% (inactive)
Clc1cccc(-c2nnc(-c3ccccc3)o2)c1 |  |  | 57% (inactive) | 76.7% (inactive) | -4.06% (inactive) | 80.7 | 76.7 | -8.92% (inactive) | 0.82% (inactive) | 8.84% (inactive) | 3.85% (inactive) | -6.09% (inactive) | 4.61% (active) | 21.4% (active) | 1.33% (inactive) | 0.25% (inactive) | 78.7% (inactive)
COc1cc(-c2nc(-c3ccncc3)no2)cc(OC)c1OC |  |  | 100% (inactive) | 89.1% (inactive) | 1.12% (inactive) | 88 | 89.1 | -5.87% (inactive) | -2.18% (inactive) | -1.17% (inactive) | 11.1% (inactive) | -2.77% (inactive) | 103% (inactive) | 99.3% (inactive) | 2.17% (inactive) | 3.72% (inactive) | 101% (inactive)
CCOC(=O)N1CCN(C(=O)CN(C2CCCCC2)S(=O)(=O)c2ccc(F)cc2)CC1 |  |  | 113% (inactive) | 97.7% (inactive) | 5.98% (inactive) | 91.7 | 97.7 | -6% (inactive) | -4.36% (inactive) | -7.17% (inactive) | -5.59% (inactive) | 0.22% (inactive) | 99.8% (inactive) | 103% (inactive) | -0.815% (inactive) | 6.62% (inactive) | 97.3% (inactive)
Cc1cc(NC(=O)CSc2nc3c(c(-c4cccnc4)c2C#N)CCC3)no1 |  |  | 65% (inactive) | 90.9% (inactive) | 6.63% (inactive) | 84.3 | 90.9 | -5.6% (inactive) | -3.09% (inactive) | 2.25% (inactive) | 1.02% (inactive) | 0.51% (inactive) | 101% (inactive) | 98.5% (inactive) | 1.75% (inactive) | 5.05% (inactive) | 111% (inactive)
FC(F)(F)COc1nc(N2CCCCC2)nc(N2CCNCC2)n1 |  |  | 82% (inactive) | 92.3% (inactive) | 15% (inactive) | 77.4 | 92.3 | -4.86% (inactive) | -4% (inactive) | 4.64% (inactive) | -3.79% (inactive) | -3.4% (inactive) | 85.5% (inactive) | 84.5% (inactive) | 0.78% (inactive) | -2.05% (inactive) | 98.8% (inactive)
C#CCOC(=O)C1C2C=CC(C2)C1C(=O)O (stereo not drawn) |  |  | 86% (inactive) | 93.6% (inactive) | 11.9% (inactive) | 81.7 | 93.6 | -6.27% (inactive) | 1.45% (inactive) | 2.87% (inactive) | -1.21% (inactive) | 0.51% (inactive) | 103% (inactive) | 96.8% (inactive) | -0.215% (inactive) | 2.5% (inactive) | 109% (inactive)
